Measurements as given in PubChem BioAssay (NCI).
This is part of a sample that, as a whole, favours compounds with a hit. Of some 83,000 tested, about 20% had one in any assay.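 Interpretation: 100, growth as untreated; towards 0, rising growth inhibition; 0, no net growth; 0 to -100, cell death. Compounds scoring below 10 were considered active.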 Unmarked numbers belong to inactive results. Calls of active or inactive are those of the source.

What follows are compounds tested on HL-60(TB) leukemia (assay: NCI-60 one-dose screen, 48 h (100 = growth as untreated, 0 = no growth, -100 = all killed)). Conditions: 10 µM unless noted.
With `CN1C(=O)N(C)C2(c3ccccc3)OC(=S)NC12c1ccccc1` (stereo not given) the growth was 95.6%. In the case of `Cc1ccc(C(=O)c2ccc(CC(=O)N=Nc3c(O)[nH]c4ccc(Br)cc34)n2C)cc1`, the growth is reported as 89.4%. Work on `Cc1cccc2c1C[C@@]1(C2=O)C(c2ccc(C(C)(C)C)cc2)=NOS1=O` (stereo not given in full) yielded a growth of 100%. `CCOC(=O)c1c(O)cc(-c2ccccc2)cc1-c1sc(N(C)Cc2ccccc2)nc1Cl` was tested, and the growth was 100%. For `CCNCC(=O)Nc1ccc(C(=O)OCC)cc1`, the growth was 88.6%. For `COc1ccc(CCN2CCC(Nc3nc4ccccc4n3Cc3ccc(F)cc3)CC2)cc1`, the growth was -53.5% (active). For `C(=N\Nc1ccccn1)/c1ccccn1`, the growth was 12.3%. `CC(=O)C1Cc2ccccc2C1=O` (stereo not given) showed a growth of 97.4%. Work on `O=C1NC(=O)C(c2ccc(Cl)cc2Cl)N1` (stereo not given) yielded a growth of 107%. In the case of `COC(=O)C(OC(C)=O)C(OC(C)=O)c1ccc(OC)c(OC)c1` (stereo not given), the growth is reported as 81.3%. Work on `N#C/C(=C\c1ccccc1Cl)c1cc2ccccc2[nH]1` yielded a growth of 98.8%. With `COc1ccc(C(=O)c2cc3c(N)c(C(=O)Nc4ccc(C)cc4)sc3nc2C)cc1` the growth was 7.74% (active). For `COc1ccc2cc(C(C)C(=O)Nc3ccc(S(=O)(=O)Nc4cc(C)on4)cc3)ccc2c1` (stereo not given), the growth was 143%. With `Nc1ccc(C2=NNC(=O)Cc3cc4c(cc32)OCCO4)cc1Cl` the growth was 7.27% (active). With `O=S(=O)(CCN1CCOCC1)Nc1cncc(-c2ccc3ncnc(Nc4ccc(F)c(Cl)c4)c3c2)c1` the growth was 110%. Work on `c1cc(-c2ccc3c(c2)OCO3)n2nccc2n1` yielded a growth of 98.4%. For `O=C(COc1ccc(/C=C2\Cc3ccccc3C2=O)cc1)c1ccc(Cl)cc1`, the growth was 118%. Compound `O=[N+]([O-])c1cccc(C2c3ccccc3Oc3ccccc32)c1` has a growth of 99%. For `CC[C@]12C=CCN3CC[C@@]4(c5ccc(OC)cc5N(C)[C@H]4[C@@](O)(C(=O)OC)[C@@H]1OC(=O)CCC(=O)N[C@@H](Cc1c[nH]c4ccccc14)C(=O)OC)[C@@H]32`, the growth was -5.33% (active). In the case of `Cc1oc2c(c1C(=O)N1CC[C@@H](N)C1)C(=O)c1c(c(O)c3ccccc3c1O)C2=O`, the growth is reported as -22.8% (active). In the case of `C#CCn1cnc2cnc(Nc3cccc(NC(=O)CCl)c3)nc21`, the growth is reported as -7.95% [6.25 µM] (active). `O=S(=O)(NCCCNc1nccc(-c2c(-c3ccc(O)cc3)nc3sccn23)n1)c1ccc(F)cc1` was tested, and the growth was -32.3% (active). In the case of `Nc1c(Br)cc2c(c1Br)Cc1cc([N+](=O)[O-])ccc1-2`, the growth is reported as 69.6%. `Nc1ncnc2c1N=C(c1ccc(Cl)cc1)CC(c1ccc3c(c1)OCO3)N2` (stereo not given) was tested, and the growth was 90.7%. For `COc1cc(/C=C/c2cc(/C=C/c3ccc(O)c(OC)c3)n(C(=O)Nc3ccc(Cl)cc3)n2)ccc1O`, the growth was -20.9% (active). `CC(C)CC(NC(=O)OCC1c2ccccc2-c2ccccc21)C(=O)O` (stereo not given) gave a growth of 105%. With `CCOc1ccccc1CN1CCc2nc3cc(C(C)(C)C)[nH]n3c(=O)c2C1` the growth was 99.4%. Compound `CCc1nnc(NC(=O)c2nnn(-c3ccccc3)c2-c2ccco2)s1` has a growth of 79.9%. For `Cc1cc(N2CCCCC2)nc(N(CCNc2ccnc3cc(Cl)ccc23)Cc2ccccn2)n1`, the growth was 41.6%. `O=C(N=c1oc2ccccc2cc1-c1cc2ccccc2[nH]1)Nc1ccc(Cl)cc1` gave a growth of 78.6%. Work on `O=C(CC(CC(=O)c1ccccc1)c1ccccn1)c1ccccc1` yielded a growth of 104%. Work on `O=C(c1nc2ccccc2[nH]1)C1C(c2ccc(Cl)cc2)C2CC3CCCC[C@H]3N2[C@@]12C(=O)Nc1cc(Cl)ccc12` (stereo not given in full) yielded a growth of 23.8%. For `CC1=CC(=Nc2ccc(N(C)C)cc2)C=C(C)C1=O`, the growth was 42.8%. In the case of `C=CCn1c(CN2CCN(c3cc4c(cc3F)c(=O)c(C(=O)O)cn4C3CC3)CC2)n[nH]c1=S`, the growth is reported as 90.1%. `CC(=O)OC1/C=C\CC/C=C\C1` (stereo not given) was tested, and the growth was 101%. For `CCN1CCN(c2nc3ccccc3c3c(=O)c4cc(F)ccc4sc23)CC1`, the growth was 104%. `S=c1[nH]nc2sc3ccccc3n12` was tested, and the growth was 107%. Work on `CN(C)c1ccc(/C=N/NC(=O)CSc2nc3sc4c(c3c(=O)n2-c2ccccc2)CCCCC4)cc1` yielded a growth of 86.8%. Work on `O=c1[nH]ccc2nc(N3CCC(O)CC3)nc(Nc3ccc(N4CCOCC4)cc3)c12` yielded a growth of 18.9%. `O=C(NC(Cc1ccccc1)C(=O)CCl)OCc1ccccc1` (stereo not given) gave a growth of 39.8%.
